Test results reported in PubChem BioAssay (NCATS).
Values joined by “and” are separate entries in the source; they are usually repeats but may differ in a detail not shown here. Equal values may be shown once. Results filed as inconclusive are left out. Active and inactive are the calls of the source. Unless noted, calls come from the whole dose curve; as a rule, active = well fitted curve in either direction with a large enough effect (not every such curve was filed as active); inconclusive = small, poorly fitted or top-dose-only effect, or another doubt; inactive = flat fitted curve, though single readings scatter.

How the values were obtained:
[1] = AP1 Signaling Pathway (AID 357); conditions: ME-180 (cervical carcinoma) AP-1-bla reporter, EGF-induced, beta-lactamase ratio, 5 h;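 note: ME-180 reporter cells stimulated with EGF at its EC50 level; % is set by controls: 0 for no effect and ±100 for the full control effect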
In short: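 Beta-lactamase reporter under AP-1 response element, ME-180 background. Stimulus: EC50 EGF. Compound exposure 5 h, 37 °C. Detection: CCF4, 2.5 h RT, 460/530 nm. Values: AC50 from titration.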

[2] = biological target: Cytochrome P450 1A2 (Homo sapiens) (UniProt P05177); experiment: p450-cyp1a2 (AID 410; calls by dose curve; note: potency is the fitted concentration of half-maximal effect;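 for activity change, negative = inhibition: -100% = full effect of reference inhibitor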); conditions: recombinant CYP1A2, luciferin-ME demethylation, luminescence; series mostly up to 57 µM
In short: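 20nM CYP1A2, 100uM Luciferin-ME (=Km), 100mM KPO4; cpd 10 min RT; +NADPH regen, 60 min RT; stop/detect 20 min; luminescence. Normalized to furafylline 57 uM = full inhibition.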

[3] = NFAT Signaling Pathway (AID 444); conditions: Jurkat NFAT-bla M1, carbachol, beta-lactamase ratio, 5 h;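 note: carbachol stimulus at about its EC50 of 1 µM final; % is set by controls: 0 for no effect and ±100 for the full control effect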
In short: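 Jurkat cells with NFAT-driven β-lactamase reporter and co-expressed M1 receptor, stimulated with carbachol (final 1 uM, ~EC50), compound titration, 5 h at 37 °C. CCF4 loaded 1 h at RT; 460/530 nm ratio gave %activity and AC50.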

[4] = biological target: Lysosomal acid glucosylceramidase (Homo sapiens) (UniProt P04062); experiment: Glucocerebrosidase-p2 (AID 348; in the data active = potency below about 10 µM; note: potency is the fitted concentration of half-maximal effect); conditions: purified GBA, blue fluorogenic substrate, 40 min
Excerpt: Beta-glucocerebrosidase catalyzes the hydrolysis of beta-glucocerebroside to glucose and ceramide. The inherited deficiency of beta-glucocerebrosidase results in Gaucher disease, which is characterized by a wide variety of symptoms including hepatosplenomegaly, anemia, thrombocytopenia, bony lesions and bone marrow infiltration with characteristic storage cells, known as Gaucher cells. There are also forms of the disorder affecting the central nervous system. Patients with the same genotypes can manifest with diverse clinical presentations and it is believed that improper folding and trafficking of beta-glucocerbrosidase may contribute to the phenotypes observed.
Low molecular weight molecules, acting as chaperones, may potentially restore trafficking of misfolded beta-glucocerebrosidase from the endoplasmic reticulum to the lysosomes, thereby enhancing functional lysosomal beta-glucocerebrosidase activity.
Using normal beta-glucocerebrosidase, an assay was developed to screen for small molecule inhibitors that could potentially act as molecular chaperones on the mutant forms [developed with NIH investigator Dr. Ellen Sidransky#s laboratory]. Two pro-fluorescent substrates were chosen for two screens against a small molecule library. […]
Blue fluorescence substrate assay: […]
Read the plate in Viewlux plate reader (Ex=365(10) and Em=440(10)).

[5] = Cell Viability - BJ (AID 421; calls by dose curve;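 note: potency is the fitted concentration of half-maximal effect; cells exposed to compound for 40 hours at 37 °C before readout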); conditions: BJ fibroblast viability, qHTS
In short: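 Normal human BJ foreskin fibroblasts, 1500/well in complete medium, treated 40 hr at 37 °C. Cellular ATP by CellTiter-Glo luminescence; normalized to DMSO and 100 uM tamoxifen, AC50 from Hill fit.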

[6] = Cell Viability - Jurkat (AID 426;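 active = dose-dependent loss of cell ATP signal giving a full or clear fitted curve, ranked by lower potency value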; note: potency is the fitted concentration of half-maximal effect); conditions: qHTS
In short: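 Luminescent ATP read-out (CellTiter-Glo, 20 min at room temperature) after 40 hr compound exposure at 37 °C of Jurkat E6-1 cells, 5000/well. Decreased ATP taken as cytotoxicity; AC50 from standard Hill equation.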

[7] = Cell Viability - Hek293 (AID 427;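 active = compounds whose dose-response curve shows a full or clear partial loss of cell viability, called from curve shape rather than a numeric limit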;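 note: potency is the fitted concentration of half-maximal effect; cells exposed to compound for 40 hours at 37 °C before reading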); conditions: qHTS
In short: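 HEK293 cells in complete medium were exposed to compound for 40 hr at 37 °C, then cellular ATP was read by CellTiter-Glo luminescence. Data were normalized to DMSO (basal) and 100 uM tamoxifen (100% inhibition), and AC50 came from Hill fits.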

[8] = Cell Viability - HepG2 (AID 433; calls by dose curve;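 note: potency is the fitted concentration of half-maximal effect; potency for ATP loss meaning cytotoxicity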); conditions: qHTS
In short: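 ATP luminescence (CellTiter-Glo) after 40 h compound exposure, 37 °C, HepG2, 1500 cells/well, complete medium. Normalized: DMSO = basal, 100 uM tamoxifen = 100% inhibition. AC50 via standard Hill equation.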

[9] = Cell Viability - MRC5 (AID 434; calls by dose curve;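 note: potency is the fitted concentration of half-maximal effect; potency reflects cytotoxicity seen as loss of intracellular ATP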); conditions: MRC5 lung fibroblast viability, qHTS
In short: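 ATP luminescence read-out (CellTiter-Glo, 20 min RT) after 40 hr, 37 °C compound exposure of 1500 MRC5 cells/well. Data normalized to DMSO (basal) and 100 uM tamoxifen (100% inhibition); AC50 from standard Hill equation.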

[10] = Cell Viability - SK-N-SH (AID 435; calls by dose curve; note: potency is the fitted concentration of half-maximal effect); conditions: SK-N-SH neuroblastoma cell viability qHTS
In short: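 CellTiter-Glo ATP luminescence, 20 min RT read; cells pre-plated 5 hr, compound 40 hr at 37 °C, 1500 cells/well, complete medium. Normalized DMSO = 0, 100 uM tamoxifen = 100% inhibition; Hill-fit AC50.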

Sequence of Cytochrome P450 1A2 (Homo sapiens) (P05177 whole entry, looked up): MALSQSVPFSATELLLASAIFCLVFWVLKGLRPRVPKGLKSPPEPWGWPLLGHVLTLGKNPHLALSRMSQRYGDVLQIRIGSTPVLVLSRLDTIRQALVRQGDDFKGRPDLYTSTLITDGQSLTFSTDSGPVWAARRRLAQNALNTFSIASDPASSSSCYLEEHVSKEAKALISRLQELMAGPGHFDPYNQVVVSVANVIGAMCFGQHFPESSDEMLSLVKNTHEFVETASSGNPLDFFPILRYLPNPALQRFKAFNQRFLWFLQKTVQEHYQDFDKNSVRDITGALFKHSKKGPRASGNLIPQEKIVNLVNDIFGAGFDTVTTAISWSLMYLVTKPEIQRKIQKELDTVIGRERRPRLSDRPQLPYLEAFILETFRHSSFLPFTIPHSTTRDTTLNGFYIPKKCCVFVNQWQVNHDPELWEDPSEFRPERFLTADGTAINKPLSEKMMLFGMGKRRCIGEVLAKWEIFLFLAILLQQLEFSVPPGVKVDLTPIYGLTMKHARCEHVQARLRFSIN
Sequence of Lysosomal acid glucosylceramidase (Homo sapiens) (P04062 whole entry, looked up): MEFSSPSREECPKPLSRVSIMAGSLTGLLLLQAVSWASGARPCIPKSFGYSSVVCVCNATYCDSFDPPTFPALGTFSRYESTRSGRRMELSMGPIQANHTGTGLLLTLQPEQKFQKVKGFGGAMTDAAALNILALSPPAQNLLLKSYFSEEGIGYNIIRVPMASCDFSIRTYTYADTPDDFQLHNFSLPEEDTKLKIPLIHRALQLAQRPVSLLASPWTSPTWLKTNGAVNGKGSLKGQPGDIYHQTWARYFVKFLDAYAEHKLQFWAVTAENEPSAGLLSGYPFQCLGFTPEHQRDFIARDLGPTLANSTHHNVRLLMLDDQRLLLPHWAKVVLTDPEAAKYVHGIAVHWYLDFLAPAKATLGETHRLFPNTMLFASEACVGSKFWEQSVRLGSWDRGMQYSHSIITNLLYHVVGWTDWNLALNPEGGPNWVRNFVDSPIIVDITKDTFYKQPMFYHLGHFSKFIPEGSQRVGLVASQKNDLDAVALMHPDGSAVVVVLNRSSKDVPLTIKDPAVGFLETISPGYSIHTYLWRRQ

Nc1nc2c(ncn2COCCO)c(=O)[nH]1
inactive: activity change, negative = inhibition ([1]; at 17.2 µM (top of the series)) 10.5% and -13.7% | activity change, negative = inhibition ([1]; at 38 µM (top of the series)) 1.53% | Potency [2] | activity change, negative = inhibition ([3]; at 17.2 µM (top of the series)) -0.796% and 22.4% | activity change, negative = inhibition ([3]; at 38 µM (top of the series)) 9.44%

C1COC(NC(C2CC2)C2CC2)=N1
inactive: activity change, negative = inhibition ([1]; at 17.2 µM (top of the series)) -19.2% and -1.91% | activity change, negative = inhibition ([1]; at 38 µM (top of the series)) -23.4% | Potency [2] | activity change, negative = inhibition ([3]; at 17.2 µM (top of the series)) -20.2% and 11.2% | activity change, negative = inhibition ([3]; at 38 µM (top of the series)) -2.75%

N[C@@H]1CONC1=O
inactive: activity change, negative = inhibition ([1]; at 17.2 µM (top of the series)) 4.13% and -17.2% | activity change, negative = inhibition ([1]; at 38 µM (top of the series)) 6.67% and -0.268% and -2.74% | Potency [2] | activity change, negative = inhibition ([3]; at 17.2 µM (top of the series)) -1.83% | activity change, negative = inhibition ([3]; at 38 µM (top of the series)) -6.1% and -4.54% and -4.29%

Clc1cccc(Cl)c1NC1=NCCN1
inactive: activity change, negative = inhibition ([1]; at 17.2 µM (top of the series)) -0.203% | activity change, negative = inhibition ([1]; at 38 µM (top of the series)) 4.79% | Potency [2] | activity change, negative = inhibition ([3]; at 17.2 µM (top of the series)) -11.5% | activity change, negative = inhibition ([3]; at 38 µM (top of the series)) -5.97%

Cc1cc2c(C(C)C)c(O)c(O)c(C=O)c2c(O)c1-c1c(C)cc2c(C(C)C)c(O)c(O)c(C=O)c2c1O
active: Potency [2] 15.8 µM | activity change, negative = inhibition ([3]; at 17.2 µM (top of the series)) -68.3%

CN1CCN(CCCN2c3ccccc3Sc3ccc(C(F)(F)F)cc32)CC1
inactive: Potency [4] > 11.4 µM | activity change, negative = inhibition ([1]; at 17.2 µM (top of the series)) 7.77% and 23.2% | activity change, negative = inhibition ([1]; at 38 µM (top of the series)) 29.9%

Nc1nc2ccc(OC(F)(F)F)cc2s1
inactive: activity change, negative = inhibition ([1]; at 17.2 µM (top of the series)) 7.09% and 1.61% | activity change, negative = inhibition ([1]; at 38 µM (top of the series)) -15% | activity change, negative = inhibition ([3]; at 17.2 µM (top of the series)) 0.982% and -0.48% | activity change, negative = inhibition ([3]; at 38 µM (top of the series)) 13.4%

NS(=O)(=O)c1cc2c(cc1Cl)NC=NS2(=O)=O
inactive: activity change, negative = inhibition ([1]; at 17.2 µM (top of the series)) 10.4% and 2.47% | activity change, negative = inhibition ([1]; at 38 µM (top of the series)) -2.75% | Potency [5] > 92 µM | Potency [6] > 92 µM | Potency [7] > 92 µM | Potency [8] > 92 µM | Potency [9] > 92 µM | Potency [10] > 92 µM | activity change, negative = inhibition ([3]; at 17.2 µM (top of the series)) -2.56% and 9.37% | activity change, negative = inhibition ([3]; at 38 µM (top of the series)) 8.02%
